Hit rate of the full screen: of about 1,900 compounds, about 85 (4%) were called active. These entries were drawn from the full list. A number with no mark means an inactive call.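 How the source made its calls: active means mean PP5 inhibition over triplicate wells above about 9.5% taken from the earlier PP1 screen (limit read from the data); inactive means the rest.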

In this assay the target is Serine/threonine-protein phosphatase 5 (Homo sapiens) (UniProt P53041). Kind of assay: human PP5 catalytic subunit inhibitors – biochemical, fluorescence, triplicate, counter-screen for PP1 inhibitor project, confirmation (AID 2360). Particulars: purified PP5c, OMFP fluorescence; at 6.7 µM; hits give high values. (Counterscreens check selectivity or assay interference.)
Chain of Serine/threonine-protein phosphatase 5 (Homo sapiens) (P53041 whole entry, looked up): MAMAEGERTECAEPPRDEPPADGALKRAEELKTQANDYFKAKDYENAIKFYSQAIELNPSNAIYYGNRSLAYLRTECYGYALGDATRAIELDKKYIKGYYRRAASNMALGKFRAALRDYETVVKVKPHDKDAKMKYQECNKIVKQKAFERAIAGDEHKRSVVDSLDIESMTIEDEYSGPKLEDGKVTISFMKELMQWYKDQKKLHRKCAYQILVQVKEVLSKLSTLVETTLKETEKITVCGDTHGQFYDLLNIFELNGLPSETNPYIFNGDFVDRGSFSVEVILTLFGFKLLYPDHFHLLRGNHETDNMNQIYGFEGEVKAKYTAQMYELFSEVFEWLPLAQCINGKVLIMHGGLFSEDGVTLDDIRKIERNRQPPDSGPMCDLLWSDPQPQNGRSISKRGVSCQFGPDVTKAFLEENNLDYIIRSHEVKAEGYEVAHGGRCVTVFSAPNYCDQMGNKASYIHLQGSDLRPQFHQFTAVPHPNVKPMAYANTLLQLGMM
Broadly, the inhibition is the change of the read-out against control, counted positive when it falls. `Cc1ccc(Cn2nnc3c(=O)[nH]c(C4CCN(S(=O)(=O)/C=C/c5ccccc5)CC4)nc32)cc1`: the inhibition is 2.46%.

Take `O=C1c2cccc(OCC(=O)N3N=C(c4cccs4)CC3c3ccc(F)cc3)c2CCN1Cc1ccccc1` (stereo unspecified): the inhibition was -2.07%.

Consider `Cc1cc(N2C(=O)C(O)=C(C(=O)c3ccc(C)o3)C2c2ccc(OCc3ccccc3)cc2)no1` (stereo unspecified), for which the inhibition was -0.28%.

Consider `NC(N)=N/N=C/c1ccc(OCc2ccc(Cl)cc2Cl)cc1`, for which the inhibition is -2.25%.

With `Cc1ccc(-n2nc3ccc(NC(=O)/C=C/c4ccco4)cc3n2)cc1C`, the inhibition was -6.55%.

As for `O=C1C2N=NN(CC(=O)N3N=C(c4cccc5ccccc45)CC3c3ccccc3)C2C(=O)N1c1ccccc1` (stereo unspecified), the inhibition is -0.31%.

For `Cc1ccc(C)c(Cn2nnc3c(=O)[nH]c(C(=O)Nc4ccc(F)cc4)nc32)c1`, the inhibition is -0.92%.

Consider `Cc1ccc(Nc2nc(CSc3nnnn3-c3ccccc3)cc(=O)[nH]2)cc1`, for which the inhibition was -0.66%.

In the case of `Clc1ccc2c(c1)C1=C(C(c3ccncc3)O2)C(c2ccc(Br)cc2)n2ncnc2N1` (stereo unspecified), the inhibition was 2.48%.

For the compound `N#Cc1c(-c2ccccc2)nc(SCc2cccc(C(F)(F)F)c2)[nH]c1=O`, the inhibition is -1.06%.

With `Cc1ccc(OCC(=O)Nc2ccc(-c3nnc(-c4ccco4)o3)cc2)cc1`, the inhibition was -4.22%.

Take `O=[N+]([O-])/C=C/c1ccc2c(ccn2Cc2ccccc2)c1`: the inhibition was -1.11%.

For `C/C(CC(O)(/C=N/O)c1ccccc1)=N\O` (stereo unspecified), the inhibition was -4.09%.

On to `N=c1n(Cc2ccc(Cl)cc2)c2ccccc2n1CC(O)c1ccco1` (stereo unspecified), for which the inhibition is -3.3%.

In the case of `C#CCOCCOCCOCCNc1nc(N2CCN(C(=O)CCCCCCCCCCNC(=O)[C@H]([C@@H](C)CC)n3cc(CCCCN=C(N)N)nn3)CC2)nc(N2CCN(C(=O)CCCCCCCCCCNC(=O)[C@H](CO)n3cc(CCCSC)nn3)CC2)n1`, the inhibition was 4.44%.

Turning to `CS(=O)(=O)c1ccc2c(c1)SC1=NC(=O)/C(=C/c3ccco3)C(=N)N12`, the inhibition is -6.01%.

As to `O=C(N=C1SC2CS(=O)(=O)CC2N1c1cc(Cl)ccc1Cl)C1CC1` (stereo unspecified), the inhibition is -3.78%.

For the compound `CN(C(=O)COC(=O)c1cc(-c2ccco2)nc2ccccc12)C1CCS(=O)(=O)C1` (stereo unspecified), the inhibition was -3.35%.

Turning to `Cc1cc(-c2csc(N)n2)c(C)n1-c1ccccc1`, the inhibition was -5.26%.

Consider `Cc1ccccc1S(=O)(=O)N1[C@@H](c2cccc(Cl)c2)C(C(=O)O)=CC[C@H]1c1ccc(Cl)cc1`, for which the inhibition was 1.77%.

In the case of `COc1ccccc1NC(=O)CSc1nc2sc3c(c2c(=O)n1-c1ccccc1)CCN(C)C3`, the inhibition was -2.95%.

Consider `Cc1ccc2nc(N3C(=O)C(O)=C(C(=O)c4ccco4)C3c3cccc(O)c3)sc2c1` (stereo unspecified), for which the inhibition is -0.83%.

Regarding `Cc1ccc(-c2cc(C(=O)Nc3nn[nH]n3)c3ccccc3n2)c(C)c1`, the inhibition is -5.88%.

Turning to `CCCOc1ccc(C2C(C(=O)c3ccc(C)o3)=C(O)C(=O)N2CCCn2ccnc2)cc1` (stereo unspecified), the inhibition was 2.29%.

`Cc1cc(Nc2ccccc2)n(C(=O)c2ccc(N)cc2)n1`: the inhibition is 3.89%.

Take `CCn1c(SCC(=O)Nc2cc(C)ccc2C)nnc1-c1cnccn1`: the inhibition was -3.87%.

For the compound `CCOc1ccc(NC(=O)c2ccc(NC(=O)COC(=O)c3ccc(NC(=O)CC#N)cc3)cc2)cc1`, the inhibition is -3.12%.

Take `O=C(Nc1cccc(-c2nc3ccccc3[nH]2)c1)c1ccc(C(=O)Nc2cccc(-c3nc4ccccc4[nH]3)c2)cc1`: the inhibition is -2.5%.

In the case of `COc1cc(C2C(C(=O)c3ccc(C)o3)=C(O)C(=O)N2CCc2ccccc2)ccc1O` (stereo unspecified), the inhibition was 1.74%.

Consider `CC(=O)c1ccc(N2CCN(S(=O)(=O)c3ccc4c(c3)CC(=O)N4C)CC2)cc1`, for which the inhibition was 2.4%.

Turning to `COc1cnc(-c2ccccn2)nc1Oc1ccc(C(C)(C)C)cc1`, the inhibition is 1.77%.

For `Cc1ccc(NS(=O)(=O)c2ccc(N/N=C/c3ccccc3OCC(=O)O)c([N+](=O)[O-])c2)c(C)c1`, the inhibition is 3.83%.

As to `Cc1cc(N/N=C\c2ccc(Br)cc2)nc(-n2nc(C)cc2C)n1`, the inhibition was -2.43%.

As to `CC(C)(C)Nc1nc(-c2ccccn2)nc2ccccc12`, the inhibition was -4.55%.

Turning to `O=[N+]([O-])c1ccccc1/C=N/n1c(COc2ccccc2)n[nH]c1=S`, the inhibition was -5.54%.

Turning to `Cc1ccc(CSCC2Nc3ccc(C(=O)N4CCN(c5ccc(F)cc5)CC4)cc3NC2=O)cc1` (stereo unspecified), the inhibition was -0.12%.

As for `Cc1ccc(NC(=O)COc2ccc(/C=C3/NC(=O)NC3=O)cc2)cc1`, the inhibition was -6.15%.

In the case of `Cc1cccc(OCC(O)Cn2c(=N)n(CCN3CCOCC3)c3ccccc32)c1` (stereo unspecified), the inhibition is 0.64%.

As to `CN(C(=O)CN(CCO)CC(=O)N(C)C(C)(C)Cc1ccccc1)C(C)(C)Cc1ccccc1`, the inhibition is -8.53%.

For the compound `COc1ccc(NC(=O)C2C3CCC(O3)C2C(=O)O)cc1OC` (stereo unspecified), the inhibition was 39.5% (active).

Consider `Cc1ccc2cc(CCNC(=O)c3c(-c4ccccc4Cl)noc3C)c(=O)[nH]c2c1`, for which the inhibition was -2.45%.

As for `Cc1ccc(N2C(=O)C3N=NN(CC(=O)N4N=C(c5cccc6ccccc56)CC4c4ccccc4)C3C2=O)cc1` (stereo unspecified), the inhibition is -0.1%.

`CSc1ccc(/C=N\NC(=O)COc2ccc(Cl)cc2Br)cc1`: the inhibition was -2.43%.

Take `Cc1ccc(-c2cc(C(=O)N/N=C/C=C/c3ccco3)c3ccccc3n2)cc1C`: the inhibition is 2.19%.

Consider `Cc1ccc(S(=O)(=O)N2[C@@H](c3cccc(Cl)c3)C(C(=O)O)=CC[C@H]2c2ccc(Cl)c(Cl)c2)cc1`, for which the inhibition was 2.51%.

`Clc1ccc(-n2nnnc2-c2cnc(-c3ccccn3)nc2-c2cccs2)cc1`: the inhibition was -0.17%.

`C=CCn1c(=NC(=O)c2ccc(S(=O)(=O)N3CCCC3)cc2)sc2cc(NC(C)=O)ccc21`: the inhibition was -0.04%.

As for `COc1cccc(/C=N/NC(=O)c2[nH]nc3c2CCc2ccccc2-3)c1O`, the inhibition is -2.54%.

`C=CCn1c(=S)[nH]c2scc(-c3ccco3)c2c1=O`: the inhibition was 1.52%.

Take `COc1ccc(-c2nn(-c3ccccc3)cc2/C=C\C(=O)Nc2ccc(C(=O)O)cc2)cc1`: the inhibition was 5.85%.

In the case of `COc1ccccc1/C=N\Nc1cc(C)nc(-n2nc(C)cc2C)n1`, the inhibition was -0.35%.
